Experimental data as given in PubChem BioAssay AID1508600 (Functional Genomics Laboratory (NCATS/FGL), 2020).
Out of some 53,000 sequences screened, about 3,700 (7%) were called active.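 How the source made its calls: active means gene knockdowns whose robust z-score for IL-1 alpha signal is at least 2 or at most -2, so actives lie on both sides; inactive means the rest.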 The sample as a whole holds a higher share of actives than the screen did.

Assay: Components of the Cytosolic LPS Sensing Pathway: Gene Identification via Genome-wide siRNA Screen;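 further: robust z of the log signal after scaling to non-targeting control siRNA wells of the plate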
Details: RAW264.7 macrophages, IL-1a HTRF, actives lie on both sides, screened at 100 nM (by protocol), cells primed 5 h with Pam3CSK4 first
In short: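 RAW264.7; siRNA 100 nM final, RNAiMAX, 48h 37 degrees C; Pam3CSK4 5 h; LipidA + TransIT-TKO 24 h; IL-1a HTRF; CellTiter-Glo viability; robust z vs negative-control median.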

Sequence	z-score
GGGAAUACAUUUUAUCUUCTT against Cpox	-0.16 (inactive)
CGGGAAAGAGAUCAUCCCUTT against Nr1i2	-3.3 (active)
GCUAGAAGCUUUCUAUUCUTT against Hsph1	1.68 (inactive)
GGACUGUUUUGUCUUGAAGTT against Gm5124	-1.04 (inactive)
CCCUCACAACUUGAAGGACTT against Ccnk	-0.882 (inactive)
GGGCUAAAUUCAUGGGUUCTT against Timp1	0.681 (inactive)
GGAUCUUUCGUGUGGAAAATT against Atf7ip	0.87 (inactive)
UUCAAAUAAACUCUCUGCUTT against Krtap31-2	0.802 (inactive)
GGAUGACGAAGCCUAUGAUTT against Nacc2	-1.16 (inactive)
GGAUUGAAGUCCCUUUACUTT against Zdhhc16	2.27 (active)
GCUAAGCACAAUGUGUACATT against Dus4l	-0.633 (inactive)
GGAUAUUCCCAAUUACAAGTT against Plxna3	-0.469 (inactive)
GGAAGACAACUGUUGUGGCTT against Dagla	-0.54 (inactive)
GGCCUUCUAUUUUGUCAAUTT against Limd1	0.403 (inactive)
GGAUUCUCCAGACACCUUGTT against Styxl1	-0.704 (inactive)
GGAUUAGCCUGGUCCUUUUTT against Dusp14	0.989 (inactive)
GGGUAUUUUGACAAUUUGGTT against Lrig3	-0.576 (inactive)
CCUCAAACCAUCAACAACCTT against Six3	-2.04 (active)
GGAAUACAAAGAUAGCUUCTT against Atrn	0.786 (inactive)
GGUGCACAGAUGUCUUACCTT against Sec24d	-0.945 (inactive)
GCCUCUCAACUUAAUAACATT against Zup1	-0.697 (inactive)
GGCAAUGUCUUUAAAAUACTT against Txndc8	-0.724 (inactive)

Sequence	z-score
GGAAGAUUGAAAUAGGCGATT against Mecom	-1.25 (inactive)
GGAACAAGCAAGUCAAACATT against Olfr770	2.24 (active)
GCCUCAACAUGAUCCCGAGTT against Ccdc172	-3.34 (active)
GGAAUGAGUUAGAAUAGCGTT against BC004004	-0.923 (inactive)
GGUAGAGAAUUGAAACCUATT against Klhdc10	-0.776 (inactive)
CGACAGUUACUUGCCCAGATT against Rasgrp3	-1.36 (inactive)
GGACCUUUUUAUCCAACGCTT against Mcts2	0.46 (inactive)
GCAUCUGGUAAAAGGAGCATT against Rpap1	0.956 (inactive)
GGGAAGAAGCUAAAGAAGATT against Wipf1	1.44 (inactive)
CCAUGACACUCAUUCCCAGTT against Tbc1d7	-2.64 (active)
GCAUGUAGUUCAUCAGUACTT against Tubgcp5	0.874 (inactive)
CCCAGGAACUAUGAGUUGUTT against Rnf31	-1.87 (inactive)
GAUGAUCUUUUGGAUGAACTT against Spem2	-0.51 (inactive)
GCAGCCUAUGGAAGAUCACTT against Tle4	2.8 (active)
GGCAAGCACACAAUGAUGCTT against Plin5	-0.0222 (inactive)
GCUCAACGAAACAAUACCGTT against Il2rb	0.737 (inactive)
GGUCUCAGACAAAGAUGAATT against Trmt10c	-0.239 (inactive)
GGAGAGGGUCUUAGUCAGATT against Wasf1	0.802 (inactive)
GGGAAGAGCCCUAAUAUUATT against Aldh1a2	-0.098 (inactive)
GGAUUGGAUAUUGAGAAGGTT against Rexo2	-1.72 (inactive)
GCAACGAGUGUGUUUUCUGTT against Spink10	2.25 (active)
CCCACAAAUUAAAGUCCGCTT against Cldn16	0.926 (inactive)

Sequence	z-score
CUCCUCAGUCAACAAGAACTT against Hoxc11	0.176 (inactive)
GGACCUGACCUACUCGUGUTT against Rxrb	-0.216 (inactive)
CCAUCAUGAACACUCAACATT against Olfr462	-2.59 (active)
GGCCACAAUGGAUCAGAUGTT against Gldn	1.53 (inactive)
CCAAAAGGUUCGAGUUUCATT against Padi4	1.57 (inactive)
GGGCCAUGGAUAAGAAAAATT against Psmc5	-2.61 (active)
GCAGUCUCCAAUUGAGAUUTT against Car13	-0.0313 (inactive)
GGUCAUUCCCAUUAAACAGTT against Emc8	-2.57 (active)
GCAGUGCUCUUUAGCAUAATT against Zfp689	1.01 (inactive)
GGAUGUGUUCUAUUCUAUATT against Oprl1	0.134 (inactive)
GCUGCUGAUAACAUCCGACTT against Golga5	0.554 (inactive)
GCAUUGGUGUUUAGUUGGUTT against Gdf2	1.11 (inactive)
GGAAUUAUUCAGCAAGACUTT against Cdrt4	-0.636 (inactive)
GGAAGGAGAGACCAUUGAGTT against Nudt1	-1.48 (inactive)
GCCUAUCUUGUCACCACUGTT against Tagln2	-0.276 (inactive)
GCUCCAGGCAUUGAGAAUGTT against Hcfc1r1	1.98 (inactive)
GGAAUACGACAGAACUCCATT against Extl1	0.218 (inactive)
GGCGUAUUUGUCAUUUCUUTT against Dis3l	0.013 (inactive)
GGUUCAGAAUCAAUACGAGTT against Krt2	-0.909 (inactive)
GGUUUUGGGCAAAAUUGAGTT against Edf1	-0.899 (inactive)
GGACUUCUACACCUCGAAATT against Amz2	-1.05 (inactive)
GGAGGAGAGAUGGUAAUCCTT against Olfr729	-0.185 (inactive)

Sequence	z-score
GCCAUGCAUCUGGAUUUACTT against Nat1	1.19 (inactive)
GUCCGUCUCGGAGAAAUGUTT against Ccdc106	-2.28 (active)
GCUGGCUGUUUCACUACAGTT against Tdh	3.19 (active)
CGCAGUAGCGAAGAAUUACTT against Sel1l3	2.46 (active)
GGAACAGAGAUAUGAAACATT against Olfr738	-2.4 (active)
GGAGUCUGCUCUCAUUCUUTT against Slc30a1	-0.214 (inactive)
GGUCCAGAUAGACAUCCUGTT against Ralb	0.169 (inactive)
GGAUGAAGGAACUAAAUAUTT against Cog3	-2.15 (active)
GCAGCAGUAAUGAUGGAUCTT against Ncoa3	2.47 (active)
GGGUGAACUCGGACAUUGATT against Spata19	-0.754 (inactive)
GGAUCCAGAACUAAAAAUCTT against Pcdhga2	0.193 (inactive)
GGAAUCUGCUAUGCUUAAATT against Rdh16f2	-1.84 (inactive)
CCUAUAAAUGUCCUUAGUCTT against Ccdc115	0.127 (inactive)
GGAUAACAGAUGGUUAAUATT against Pramel48	0.202 (inactive)
CCUGUACUGAACUACUUGATT against Kctd5	0.0535 (inactive)
GGACUUUGGUUUUUGUAAGTT against Vasn	-1.72 (inactive)
GCCUCAUCCCUAUAGUCCUTT against Spaca9	-0.257 (inactive)
GGUUACCAUGUGAAGCAGGTT against Tnfrsf14	-0.461 (inactive)
CCAAUCCUGAAUAAUGAGATT against Spag17	0.0419 (inactive)
CCUAGGAUAGAGAUUGUUGTT against Ndufaf3	0.135 (inactive)
GGUUUCGUAUAAAUUCUCUTT against Ank	1.53 (inactive)
GGGUUAUGGUAGAUUAUCUTT against Tor4a	-0.376 (inactive)

Sequence	z-score
GGUCAAGUGCGAGAAACUCTT against Mafb	-0.016 (inactive)
CCACCCUGUGAAAAAGUCATT against Ccr3	-1.08 (inactive)
GGAUCCGUGCUGAAGUUUUTT against Cep20	-0.338 (inactive)
GGGACUUUCGUAAUAAACCTT against Lman1	-1.26 (inactive)
CGAUGAUAAAACGAACAAGTT against Plppr5	2.78 (active)
GGAGACCUUCCAGAACACATT against Mesd	2.38 (active)
GGAGGUCUGGAUUAACUGUTT against Cd163l1	2.2 (active)
GGUAUAUGGUGGGAACUUUTT against Bnipl	2.04 (active)
GGCAGUUGUGAACUUUCUCTT against Telo2	0.243 (inactive)
GGAAGAGAAGAAGGAACUUTT against Ada	-1.51 (inactive)
GGGACUCGAGUUUCAUCUATT against Casc1	0.768 (inactive)
CGAGAAGGAUAUAAUUGUUTT against Klhl18	0.449 (inactive)
CCUUCUCUGCCUCGAUGAUTT against Cox14	-1.23 (inactive)
GGCCCUUACUUCCACAUCATT against Fam104a	-0.711 (inactive)
GCACGACACUCUGUGCAUCTT against Kyat3	0.6 (inactive)
GCCGAGCUUUUGUGAGUAUTT against Rhobtb2	0.247 (inactive)
CCAAAUGAGGCUACCACAATT against Socs7	-0.0785 (inactive)
GCCGGAAGAAACUCAUGCUTT against Mad2l1bp	-0.152 (inactive)
GGAAUUCUUGAAGAUUCCCTT against Ptpn7	0.884 (inactive)
GGAAACAAAGUCAAUGUGGTT against Cnn1	-0.522 (inactive)
